Hits are enriched below; roughly 2.5% of the tested compounds scored in any of these assays.
Pol kappa inh-1: qHTS for Inhibitors of Polymerase Kappa | purified Pol kappa, fluorescent DNA synthesis assay, 10 min | 400,000 tested, 0.53% active | AID 588579, 2011 | Potency, µM (doses to about 107 µM), for the others: top-dose activity, negative = inhibition, hits mostly inhibitors; also: % is scaled to controls: 0 for no effect and ±100 for the full control effect
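50 nM final substrate added after 15 min RT preincubation of 10 nM Pol kappa with compound; fluorescence read at 0 and 10 min.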
Pol eta inh-1: qHTS for Inhibitors of Polymerase Eta; 390,000 tested, 1.2% active; recombinant Pol eta, fluorescent DNA replication assay; Potency, µM (top dose mostly 114 µM), without a hit: at the top dose activity change, negative = inhibition, usual class: inhibitors; DNA polymerase eta (Homo sapiens), Q9Y253; AID 588591, 2011; also: % is scaled to controls: 0 for no effect and ±100 for the full control effect
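Pol eta (10 nM) was preincubated with compounds for 15 min at room temperature, after which fluorescent replication substrate (50 nM final) was added to start the reaction. Fluorescence was read kinetically at 0 and 10 min.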
L3MBTL1 block: qHTS Assay for the Inhibitors of L3MBTL1. Lethal(3)malignant brain tumor-like protein 1 (Homo sapiens), Q9Y468. AlphaScreen L3MBTL1–H3K9me1 peptide binding. Potency, µM (titrated, usually from 57.1 µM), for the others: top-dose activity, negative = inhibition, usual class: inhibitors. 230,000 tested, 0.66% active. AID 485360, 2010; also: % is scaled to controls: 0 for no effect and ±100 for the full control effect; nearly all actives have a fitted effect of over 60% in size
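L3MBTL1 (50 nM) pre-complexed 30 min with biotinylated H3(1-15)K9me1 peptide (75 nM), then compounds added for 30 min at room temperature; AlphaScreen streptavidin donor/nickel chelate acceptor beads (10 ug/mL final) read after 30 min dark incubation.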
WRN inhibitor: qHTS for Inhibitors of WRN Helicase; Bifunctional 3'-5' exonuclease/ATP-dependent helicase WRN (Homo sapiens), Q14191; WRN helicase unwinding, fluorescent forked duplex, kinetic; Potency, µM (doses to about 114 µM), inactives show top-dose activity change, negative = inhibition, usual class: inhibitors; 360,000 tested, 0.46% active; also: % is scaled to controls: 0 for no effect and ±100 for the full control effect; nearly all actives have a fitted effect of over 55% in size
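Kinetic red-fluorescence monitoring (525/598 nm) tracks WRN helicase activity after 100 nM fluorophore-quencher forked duplex and 2 mM ATP are added to 20 nM enzyme pretreated 15 min at room temperature with compound.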
Pol iota inh: qHTS for Inhibitors of Polymerase Iota; Potency, µM (doses to about 115 µM), inactives show top-dose activity, negative = inhibition, hits mostly inhibitors; AID 588590, 2011; 390,000 tested, 1% active; Pol iota fluorescent replication assay, 10 min; DNA polymerase iota (Homo sapiens), Q9UNA4
Target sequence (Q9UNA4 whole entry, looked up): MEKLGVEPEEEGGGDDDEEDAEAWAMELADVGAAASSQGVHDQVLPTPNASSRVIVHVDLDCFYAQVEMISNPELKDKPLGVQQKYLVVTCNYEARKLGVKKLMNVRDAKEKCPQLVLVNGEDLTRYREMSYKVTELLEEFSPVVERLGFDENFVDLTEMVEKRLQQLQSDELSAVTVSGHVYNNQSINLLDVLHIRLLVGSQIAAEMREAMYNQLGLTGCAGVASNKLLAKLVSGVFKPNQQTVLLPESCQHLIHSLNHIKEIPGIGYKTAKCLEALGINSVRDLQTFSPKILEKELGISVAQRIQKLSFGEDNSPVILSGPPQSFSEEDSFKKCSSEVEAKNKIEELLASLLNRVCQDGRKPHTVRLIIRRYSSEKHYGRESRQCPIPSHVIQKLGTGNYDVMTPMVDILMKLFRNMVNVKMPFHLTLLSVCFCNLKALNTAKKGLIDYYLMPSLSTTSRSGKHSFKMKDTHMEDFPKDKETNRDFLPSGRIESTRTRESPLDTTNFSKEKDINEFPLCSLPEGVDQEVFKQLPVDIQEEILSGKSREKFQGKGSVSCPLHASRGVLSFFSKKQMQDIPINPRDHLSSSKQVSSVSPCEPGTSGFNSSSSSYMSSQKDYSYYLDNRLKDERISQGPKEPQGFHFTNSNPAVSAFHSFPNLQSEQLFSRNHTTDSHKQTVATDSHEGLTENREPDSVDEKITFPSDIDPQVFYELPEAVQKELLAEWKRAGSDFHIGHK
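Fluorescent replication assay read twice, at 0 min and 10 min after adding 50 nM (final) substrate. Enzyme (10 nM) and compounds were first incubated 15 min at room temperature; enzyme-free buffer wells were negative controls.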
POLB inh: qHTS Assay for Inhibitors of DNA Polymerase Beta | 340,000 tested, 1.3% active | Potency, µM (top dose mostly 114 µM), inactives show at the highest dose activity change, negative = inhibition, actives largely listed as inhibitors | Pol beta primer extension/strand displacement, fluorescence kinetic | AID 485314, 2010; also: % is scaled to controls: 0 for no effect and ±100 for the full control effect
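Curves were derived by four-parameter Hill fits of normalized qHTS data. The kinetic fluorescent primer-extension read was taken at 0 and 10 min after 50 nM substrate, following a 15 min room-temperature preincubation of 10 nM enzyme with compounds.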
Pol kappa inh-2: qHTS for Inhibitors of Polymerase Kappa: Confirmatory Assay for Cherry-picked Compounds. 920 tested, 76% active. AID 720501, 2013. shares compounds with Pol eta inh-1. Potency, µM, hits mostly inhibitors. purified Pol-kappa, fluorescent strand-displacement substrate
Pol eta inh-2: qHTS for Inhibitors of Polymerase Eta: Confirmatory Assay for Cherry-picked Compounds; 2,600 tested, 64% active; Potency, µM, hits mostly inhibitors; shares compounds with Pol eta inh-1; Pol eta primer extension, TAMRA/BHQ fluorescence, 10 min
An asterisk follows results filed as active; ? = inconclusive; nt = no result shown; [ ] = dose if it differs, or a comment. Calls follow the shape of the dose curve; as a rule, active = well fitted curve in the direction sought with a large enough effect; inconclusive = small, poorly fitted or top-dose-only effect, or another doubt; inactive = no such curve, though single readings can be large; an effect the other way counts as inactive or inconclusive. Potency is read from the fitted curve at half-maximal effect.

SMILES | Pol kappa inh-1 | Pol eta inh-1 | L3MBTL1 block | WRN inhibitor | Pol iota inh | POLB inh | Pol eta inh-2 | others
COc1ccc(-c2nnc(SCC(=O)Nc3ccc(C(=O)O)cc3)n2-c2ccc(Cl)cc2)cc1 | 6% | -4% | nt | 0% | -6% | ? | nt
CCOC(=O)Cc1csc(-n2sc3ccccc3c2=O)n1 | -28% | 40µM* | nt | -22%[11.6 µM] | -17% | ? | ?
Cc1cc(OC(C)C(=O)NC(Cc2c[nH]c3ccc(O)cc23)C(=O)O)c2c(C)c(C)c(=O)oc2c1 (stereo not given) | -25% | ? | nt | -8%[11.6 µM] | ? | ? | ?
O=c1c(C=Nc2cccc(C(F)(F)F)c2)c[nH]n1-c1cccc(Cl)n1 | -2% | 89µM* | 5% | ? | -8% | ? | ?
O=c1c2ccccc2nc2ccc(NCc3ccco3)nn12 | -37% | ? | -11% | ? | ? | ? | ?
COc1cccc(-c2coc3c(C)c4oc(=O)c(CCC(=O)O)c(C)c4cc23)c1 | -38% | 50µM* | nt | ? | ? | ? | 48*
CC(=O)Nc1ccc(NC(=O)CSc2nnc(NC(=O)c3ccco3)s2)cc1 | -5% | -9% | nt | -14% | 10% | 47% | nt
NNC(=O)/C(=N/Nc1ccccc1)S(=O)(=O)c1ccc(Cl)cc1 | -7% | -16% | -13% | -8% | -4% | 2% | nt
CCOc1ccc(CN2CCN(c3ncnc4scc(-c5ccccc5)c34)CC2)cc1 | 1% | -18% | nt | 9% | 121% | 7% | nt
C#CCOCCOCCOCCNc1nc(N2CCN(C(=O)[C@H]([C@@H](C)CC)n3cc(CCCN=C(N)N)nn3)CC2)nc(N2CCN(C(=O)[C@H](CCCCN)n3cc(CC(C)O)nn3)CC2)n1 (stereo not given in full) | 1% | -17% | -4% | -2% | ? | nt | nt
Cc1cc(C)cc(N2C(=O)CN(Cc3ccccc3)C2=S)c1 | 3% | -23% | nt | -5% | 0% | -12% | nt
c1ccc(C(c2nnnn2C2CCCCC2)N2CCc3ccccc3C2)nc1 (stereo not given) | 1% | -10% | -23% | 2% | 9% | 7% | nt
CC1=NN(c2cccc(C(=O)O)c2)C(=O)/C1=C\C=C/c1ccccc1 | -15% | 18µM* | nt | ? | ? | 0% | 27*
Cc1cc(O)c(CN(C)C)c2c1C(=O)/C(=C/c1ccco1)O2 | -94% | 11µM* | nt | -10%[11.6 µM] | ? | -7% | 54* | Pol kappa inh-2=34*
COc1ccc(N=C2NC(=O)/C(=C/c3ccco3)S2)cc1 | -20% | -13% | nt | -8% | ? | ? | nt
CCc1ccc(NC(=O)CSc2nc(=O)n(Cc3ccncc3)c3c2CCC3)cc1 | -6%[60.1 µM] | -19% | nt | nt | 22% | 18% | nt
COc1ccc2c(c1)oc(=O)c1ccccc12 | 6% | -21% | 35% | 6% | 4% | 0% | nt
NC(=O)c1c(NC(=O)C2c3ccccc3Oc3ccccc32)sc2c1CCCCC2 | -28% | 35µM* | ? | -12%[11.6 µM] | ? | 45µM* | ?
O=C(O)c1ccc(N/N=C/C2=C(N3CCOCC3)C(=C\c3ccccc3)/CC2)cc1 | 32µM* | 50µM* | ? | ? | ? | ? | ?
CN(C)c1ccc2nc3ccc(=O)cc-3sc2c1 | nt | 40µM* | nt | 56µM* | nt | nt | ?
CC1Cc2ccccc2N1Cc1nc2cc(C(F)(F)F)ccc2c(=O)[nH]1 (stereo not given) | -17% | -6% | -9% | -20% | 17% | 5% | nt
COc1ccc(C(=O)NCC(=O)NCc2cc(=O)n(C)c(=O)n2C)cc1 | 7% | 3% | nt | 6% | 1% | 21% | nt
Cc1ccc(C(=O)c2sc(Nc3ccccc3F)c(S(=O)(=O)c3ccccc3)c2N)c(C)c1 | -9%[60.1 µM] | -15% | nt | nt | 1% | 1% | nt
CC(C)C(NS(=O)(=O)c1cccs1)C(=O)NCc1ccccc1Cl (stereo not given) | -18% | 6% | nt | -3% | 32% | -27% | nt
O=Cc1[nH]c2ccccc2c1N(C(=O)CCl)c1ccc([N+](=O)[O-])cc1 | 0% | -13% | -21% | -5% | 7% | -2% | nt
SMILES | Pol kappa inh-1 | Pol eta inh-1 | L3MBTL1 block | WRN inhibitor | Pol iota inh | POLB inh | Pol eta inh-2 | others
O=C(Nc1ccc(N2CCOCC2)cc1)c1ccc2nc(-c3ccco3)c(-c3ccco3)nc2c1 | -25% | -14% | -7% | -9% | -5% | 0% | nt
COC(=O)c1c(NC(=O)Cc2cccs2)sc2c1CCCC2 | ? | 14µM* | ? | ? | 45µM* | ? | ?
COc1ccc(Cn2c(O)c(C=Nc3ccccc3C(=O)O)c3ccccc3c2=O)cc1 | -45% | 20µM* | -23% | ? | ? | ? | 67*
O=C(NCc1ccco1)c1nc2nc(-c3cccs3)cc(C(F)(F)F)n2n1 | ? | 18µM* | ? | ? | ? | ? | 76*
CC(Sc1ccsc1[N+](=O)[O-])C(=O)N1CCN(c2ccccn2)CC1 (stereo not given) | ? | 35µM* | 2% | -13%[11.6 µM] | ? | -1% | 76*
CC[C@H](C)/C=C(C)/C=C/C1=CC2=CC(=O)[C@]3(C)OC(=O)[C@@H](C(C)=O)[C@@H]3C2=CO1 | 79µM* | 25µM* | -7% | -24% | 22µM* | 35µM* | ?

Screens from PubChem.
